Tau fluor cs: counter-screen for tau fibril formation inhibitors; tau K18 P301L Alexa594 fluorescence, heparin fibrillization; AID 1463; hit rate 0.93% among 280,000; Potency, µM (top dose mostly 57.7 µM), for inactives: at the highest dose activity change, negative = decrease; also: potency is read from the fitted curve at half-maximal effect; nearly all actives have a fitted effect of over 55% in size
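Human tau K18 P301L (15 uM unlabeled, 0.24 uM Alexa 594-labeled) in 100 mM sodium acetate pH 7 with 20 uM heparin, 6 hr at 37 C. ThT 30 uM added, 1 hr ambient; Alexa 594 FP and total fluorescence read at 555/632 nm.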
Tau ThT inhib: blocks human tau fibril formation measured by thioflavin T; recombinant tau K18 P301L (four-repeat tau fragment), heparin-induced fibrillization, ThT fluorescence; Potency, µM (titrated, usually from 57.4 µM), without a hit: top-dose activity, negative = inhibition, actives largely listed as inhibitors; AID 1460; hit rate 2.1% among 270,000; P10636; also: potency is read from the fitted curve at half-maximal effect; nearly all actives have a fitted effect of over 55% in size
Target sequence (P10636 561-689 P618L limits assumed): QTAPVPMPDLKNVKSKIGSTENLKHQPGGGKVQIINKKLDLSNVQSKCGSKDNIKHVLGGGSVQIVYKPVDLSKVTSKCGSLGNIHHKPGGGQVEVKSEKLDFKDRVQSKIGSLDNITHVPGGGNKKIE
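K18 P301L tau (15 uM + 0.24 uM Alexa 594-tagged), heparin 20 uM, NaOAc pH 7, 6 h 37 C; ThT 30 uM, 1 h RT, ex 450/em 510 nm.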
Coupling enz: inhibits coupling enzyme system, counter-screen for aldolase hits; coupling enzyme system counterscreen, AmpLite Red fluorescence; activity change, negative = inhibition, % at 58.2 µM, hits read low; hit rate 0.67% among 290,000; AID 2472; in the data active = activity change below about -30%
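Coupling enzymes only (glyceraldehyde-3-phosphate) + compound, at 57.5 uM final, 10 min RT; add substrate/coupling/AmpLite Red mix, 20 min RT; fluorescence ex 525/em 598 nm. Actives flag coupling-system interference.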
Sfp PPTase inh: blocks B. subtilis Sfp PPTase activity; Potency, µM, for the others: largest response in the series, negative = inhibition, actives largely listed as inhibitors; hit rate 3.5% among 310,000; Q9F4F7; AID 1490; Biochemical Sfp PPTase activity, qHTS;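 also: the enzyme is Sfp with the accession as filed and its product quenches rhodamine fluorescence; potency is read from the fitted curve at half-maximal effect; 0% = enzyme reaction without inhibitor and -100% = no enzyme wells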
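With Hepes-Na pH 7.6 buffer containing 10 mM MgCl2, Sfp (15 nM) modified BHQ-2-YbbR (12.5 uM) using rhodamine-CoA (5 uM). Two reads 30 minutes apart at 525/598 nm yielded each well's rate.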
Tau FP inhib: inhibitors of human tau fibril formation | P10636 | K18 P301L tau heparin fibrillization, Alexa594 FP, 6 h | Potency, µM (series often up to 57.7 µM), without a hit: at the top dose activity, negative = inhibition, most hits filed as inhibitors | hit rate 0.39% among 280,000 | AID 1468; also: potency is read from the fitted curve at half-maximal effect; nearly all actives have a fitted effect of over 55% in size
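FP of Alexa 594-tau after heparin (20 uM) induction. Substrate: human K18 P301L, 15 uM unlabeled, 0.24 uM labeled. Buffer 100 mM sodium acetate pH 7. 6 hr, 37 C.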
Numbers without * were called inactive; u = inconclusive; x = no result given; [ ] = dose if it differs, or a comment. In the library only some 5.2% were active in any assay of this set; here they are far more common. Unless noted, calls follow the shape of the dose curve; as a rule, active = well fitted curve in the direction sought with a large enough effect; inconclusive = small, poorly fitted or top-dose-only effect, or another doubt; inactive = no such curve, though single readings can be large; an effect the other way counts as inactive or inconclusive. Unless noted, % is scaled to controls: 0 for no effect and ±100 for the full control effect.

SMILES | Tau fluor cs | Tau ThT inhib | Coupling enz | Sfp PPTase inh | Tau FP inhib
COc1ccc(/C=C/C(=O)c2ccc(C)c([N+](=O)[O-])c2)cc1O | -1% | 4% | 0 | 79µM* | 0%
CC1=CC(=O)C2=C(C)CC[C@H]3[C@H](C)C(=O)O[C@@H]3C12 (stereo partly specified) | x | x | 3 | 13% | x
Cc1cc(C)nc(-n2nc(C)c3c2N(Cc2ccccc2C)C(=O)CC3c2ccc(Cl)cc2)n1 (stereo unspecified) | -8% | -13% | x | x | -5%
Fc1ccc2nc(Nc3nc4cc5c(cc4s3)OCO5)sc2c1 | 3.5µM*[quencher] | u | -5 | -6% | u
COc1cc(C)c(CNc2cccc(C)c2)cc1C | -3% | 4% | 1 | u | 3%
CC(C)NC(=O)CCC(=O)N1Cc2ccccc2Oc2ncccc21 | -3% | -1% | x | x | -2%
CC(C)Oc1ccc(CNS(=O)(=O)c2ccc3c(c2)C(C)(C)C(=O)N3C)cc1 | -11% | -1% | x | x | -12%
O=C(Nc1ccccc1)Nc1csc2ccccc12 | 11µM*[quencher] | u | -5 | 50µM* | u
Cc1nc(NS(=O)(=O)c2ccccc2)sc1NC(=O)Nc1ccccc1 | -9% | -6% | -1 | 45µM* | 1%
O=C(O)c1cccc(N2C(=O)/C(=C/c3ccc(SCc4ccc(Cl)cc4)o3)SC2=S)c1 | u | 16µM* | -7 | 40µM* | u
COc1ccc2oc(-c3cccc(NC(=O)c4cc([N+](=O)[O-])ccc4N4CCOCC4)c3)nc2c1 | u | u | x | x | -15%
COc1cccc2[nH]c(C(=O)NN)c(N)c12 | u | 28µM* | -4 | -1% | u
Cc1ccc(/C=N/n2c(-c3ccccc3)n[nH]c2=S)cc1 | x | x | 0 | -1% | x
Cc1nc2sc(C(c3ccco3)N3CC(C)OC(C)C3)c(O)n2n1 (stereo unspecified) | -3% | -2% | -7 | 25µM* | -4%
COc1cc(C(=S)N2CCOCC2)cc(OC)c1OC(=O)c1ccccc1[N+](=O)[O-] | x | x | 0 | 8% | x
O=C(Nc1cccc(S(=O)(=O)N2CCCCCC2)c1)c1cc(=O)c2ccccc2o1 | 14µM*[quencher] | -9% | -3 | 13% | u
COCCNC(=O)c1ccc(C2SCC(=O)N2Cc2ccco2)cc1 (stereo unspecified) | 2% | 4% | 0 | 11µM* | 5%
O=C1OC(c2ccccc2)=N/C1=C\C=C\c1ccco1 | -12% | 14µM* | 4 | 40µM* | -4%
COCCn1c(N)c(C(=O)NCC2CCCO2)c2nc3ccccc3nc21 (stereo unspecified) | -17% | -10% | -35* | -5% | -10%
Cc1cc(C)c(C)c(N=Nc2nc3ccccc3n2C)c1C | u | 8.9µM* | -2 | 56µM* | -20%
O=C(Cn1sc2ccccc2c1=O)NC12CC3CC(CC(C3)C1)C2 | -28% | 16µM* | 1 | 2.5µM* | 20µM*
COc1ccc(-c2nn[nH]n2)cc1OC | -5% | -7% | 0 | 12% | -4%
CCCC/C=C/[C@H](c1ccccc1)[C@H](CO)Cc1ccccc1 | x | x | 0 | 7% | x
Oc1ccc(NCc2ccccc2OCc2ccc(Cl)cc2)cc1 | u | 14µM* | x | x | -15%
CCCCCCN1C=CC=C/C1=C\C=C(C#N)C#N | u | 16µM* | 0 | -26% | u
SMILES | Tau fluor cs | Tau ThT inhib | Coupling enz | Sfp PPTase inh | Tau FP inhib
Cc1cccc(Nc2nnc(-n3nc(C)cc3C)c3ccccc23)c1 | -29% | -20% | x | x | -10%
CCOC(=O)C1=C(C)N(C)C(=O)NC1c1cc2c(cc1[N+](=O)[O-])OCO2 (stereo unspecified) | -19% | u | -9 | 50µM* | -12%
COc1ccc(NC(=S)Nc2nc(CC(=O)Nc3ccccc3OC)cs2)cc1 | 13µM*[quencher] | -17% | -1 | -11% | -8%
CCOC(=O)c1sc(NC(=O)CSc2nnc(Cc3ccccc3)o2)c(C#N)c1C | u | 28µM* | 7 | 3.2µM* | u
O=c1c2ccccc2sn1-c1cc(S(=O)(=O)N2CCOCC2)ccc1N1CCCC1 | -27% | 25µM* | 2 | 0.2µM* | 32µM*
Cc1ccc(Nc2nc(-c3c(C)nc4ncccn34)cs2)cc1 | u | 14µM* | 0 | 50µM* | -5%
Cc1ccc2[nH]c(O)c(N=Nc3nc4ccccc4s3)c2c1 | u | x | 2 | 2% | 1%
Fc1ccc(CNC(=S)Nc2cccc(C(F)(F)F)c2)cc1 | -10% | -4% | 0 | -5% | 0%
c1csc(-c2nc(NCC3CCCO3)c3ccccc3n2)c1 (stereo unspecified) | x | x | -1 | 3% | x
O=C(/C=C/c1ccco1)c1ccc(NC(=O)C23CC4CC(CC(C4)C2)C3)cc1 | -19% | u | 3 | 3.5µM* | -2%
Nc1nc(-c2ccco2)cs1 | -11% | u | -17 | 50µM* | -9%
O=C(Cn1c(=O)n(Cc2ccc(F)cc2)c(=O)c2sc3ccccc3c21)NCc1ccccc1Cl | 4% | 14% | x | x | -17%
C=CCNC(=O)N1CCc2nc(COc3ccccc3)c3c(c2C1)CO[C@@H](C)C3 | -9%[11.6 µM] | -5%[11.5 µM] | 1 | 3% | -1%[11.6 µM]
COc1ccccc1/C=C/C=N\N1CCN(Cc2ccccc2Cl)CC1 | u | u | -4 | 22µM* | 6%
Oc1ccc(N2CCN(C(c3ccccn3)c3nnnn3C3CCCC3)CC2)cc1 (stereo unspecified) | -16% | u | -16 | 18µM* | -2%
O=C(CN1C(=O)COc2ccc(S(=O)(=O)Nc3ccccc3)cc21)Nc1cccc(Cl)c1 | u | 19% | x | x | u
CC(C)c1ccc(/C=C/C(=O)NCc2ccc(S(N)(=O)=O)cc2)cc1 | -10% | -17% | 1 | 21% | -8%
C=CCNc1nc(-c2c(C)nc3ncccn23)cs1 | x | x | 0 | 2% | x
COC(=O)C1=C(C)N(Cc2ccco2)C(=O)/C1=C\c1ccc([N+](=O)[O-])cc1 | u | 13µM* | -1 | 20µM* | u
COc1cccc(C(=O)Nc2nc(-c3nnn(-c4ccccc4C(F)(F)F)c3C)ns2)c1 | u | -1% | x | x | u
O=C(NCCc1ccc(O)c(O)c1)C1COc2ccccc2O1 (stereo unspecified) | x | x | -8 | 50µM* | x
Cc1ccc2cc(C(c3nnnn3C3CCCC3)N3CCN(c4ccc(F)cc4)CC3)c(=O)[nH]c2c1 (stereo unspecified) | -19% | u | -11 | 35µM* | -15%
COc1cccc(CNC(=O)CCn2nc(C)c3c(C)n(-c4ccccc4)nc3c2=O)c1 | 4% | 13% | x | x | -4%
CCOC(=O)C1CCN(c2ncnc3c2nnn3C)CC1 | -7% | -9% | x | x | -12%
COc1ccccc1Nc1ccc(C(=O)NCc2cccs2)cn1 | -6% | -2% | 18 | 20% | -3%[2.34 µM]

Bioassay records as filed in PubChem BioAssay.
